{"source": "the supplement of paper PMC8285479", "tested_on": "NCI-H1944", "test": "normalised cell viability (NPI; 0 = phenylarsine oxide control, 1 = DMSO control) (fraction of DMSO control); NCI-H1944 is a non-small cell lung cancer line; higher = more viable cells (less compound toxicity)", "details": "6 days", "key": {"[1]": {"details": "glucocorticoid arm: hydrocortisone 2.75 uM co-treatment, compound 1 µM"}, "[2]": {"details": "glucocorticoid arm: hydrocortisone 2.75 uM co-treatment, compound 5 µM"}, "[3]": {"details": "glucocorticoid arm: hydrocortisone 2.75 uM pre-treated 2 days and continued, compound 1 µM"}, "[4]": {"details": "glucocorticoid arm: hydrocortisone 2.75 uM pre-treated 2 days and continued, compound 5 µM"}, "[5]": {"details": "glucocorticoid arm: vehicle, compound 1 µM"}, "[6]": {"details": "glucocorticoid arm: vehicle, compound 5 µM"}}, "note": "Counter-ions that a name gives are not always drawn. ± gives the standard deviation of the averaged measurements. Over roughly 1,900 compounds, “normalised cell viability (NPI; 0 = phenylarsine oxide control, 1 = DMSO control)” has its median near 1; the lowest 2% begin near 0.039. What follows is part of a selection rich in the lowest values, with near analogues and random picks from the rest.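 Also: CTB read-out in 384-well plates, triplicate wells, NPI normalised per plate against 1 µM phenylarsine oxide (0) and 0.1% DMSO (1) controls.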"}
{"smiles": "Cc1ccc(C(=O)c2cc(/C=C/C(=O)NO)n(C)c2)cc1", "values": [{"measurement": "normalised cell viability", "setting": "[1]", "result": "1 ± 0.022"}, {"measurement": "normalised cell viability", "setting": "[2]", "result": "1.02 ± 0.02"}, {"measurement": "normalised cell viability", "setting": "[3]", "result": "1 ± 0.021"}, {"measurement": "normalised cell viability", "setting": "[4]", "result": "1.02 ± 0.017"}, {"measurement": "normalised cell viability", "setting": "[5]", "result": "0.9928 ± 0.0048"}, {"measurement": "normalised cell viability", "setting": "[6]", "result": "0.995 ± 0.022"}]}
{"smiles": "CC(C=CC(=O)NO)=CC(C)C(=O)c1ccc(N(C)C)cc1", "note": "(stereo not given) [Trichostatin A (TSA)]", "values": [{"measurement": "normalised cell viability", "setting": "[1]", "result": "0.0292 ± 0.0042"}, {"measurement": "normalised cell viability", "setting": "[2]", "result": "-0.000733 ± 0.0048"}, {"measurement": "normalised cell viability", "setting": "[3]", "result": "0.937 ± 0.098"}, {"measurement": "normalised cell viability", "setting": "[4]", "result": "0.00269 ± 0.00055"}, {"measurement": "normalised cell viability", "setting": "[5]", "result": "0.00709 ± 0.0011"}, {"measurement": "normalised cell viability", "setting": "[6]", "result": "8.2e-05 ± 0.00089"}]}
{"smiles": "CC(/C=C/C(=O)NO)=C\\[C@@H](C)C(=O)c1ccc(N(C)C)cc1", "note": "[Trichostatin A]", "values": [{"measurement": "normalised cell viability", "setting": "[1]", "result": "2.17e-05 ± 0.00056"}, {"measurement": "normalised cell viability", "setting": "[2]", "result": "0.000584 ± 0.0001"}, {"measurement": "normalised cell viability", "setting": "[3]", "result": "0.00474 ± 0.0016"}, {"measurement": "normalised cell viability", "setting": "[4]", "result": "0.00101 ± 0.0013"}, {"measurement": "normalised cell viability", "setting": "[5]", "result": "-0.000312 ± 0.00084"}, {"measurement": "normalised cell viability", "setting": "[6]", "result": "0.000187 ± 0.00072"}]}
{"smiles": "CN1CCC[C@@H]1c1cccnc1.Cc1ccc(C(=O)O[C@H](C(=O)O)[C@@H](OC(=O)c2ccc(C)cc2)C(=O)O)cc1", "note": "[(+)-Nicotine (+)-di-p-toluoyl tartrate]", "values": [{"measurement": "normalised cell viability", "setting": "[1]", "result": "1.03 ± 0.015"}, {"measurement": "normalised cell viability", "setting": "[2]", "result": "1.02 ± 0.016"}, {"measurement": "normalised cell viability", "setting": "[3]", "result": "1.03 ± 0.01"}, {"measurement": "normalised cell viability", "setting": "[4]", "result": "1.03 ± 0.021"}, {"measurement": "normalised cell viability", "setting": "[5]", "result": "1.027 ± 0.0058"}, {"measurement": "normalised cell viability", "setting": "[6]", "result": "1.03 ± 0.015"}]}
{"smiles": "CC1CN(S(=O)(=O)c2cccc3cnccc23)CCN1", "note": "(stereo not given)", "values": [{"measurement": "normalised cell viability", "setting": "[1]", "result": "0.9777 ± 0.0078"}, {"measurement": "normalised cell viability", "setting": "[2]", "result": "0.966 ± 0.025"}, {"measurement": "normalised cell viability", "setting": "[3]", "result": "0.9933 ± 0.0051"}, {"measurement": "normalised cell viability", "setting": "[4]", "result": "1.01 ± 0.091"}, {"measurement": "normalised cell viability", "setting": "[5]", "result": "0.9757 ± 0.0074"}, {"measurement": "normalised cell viability", "setting": "[6]", "result": "0.9753 ± 0.0076"}]}
{"smiles": "Oc1cc2c(c(Cl)c1O)CCNCC2c1ccccc1", "note": "(racemic) [(±)-6-Chloro-PB hydrobromide]", "values": [{"measurement": "normalised cell viability", "setting": "[1]", "result": "1.007 ± 0.0058"}, {"measurement": "normalised cell viability", "setting": "[2]", "result": "1.04 ± 0.023"}, {"measurement": "normalised cell viability", "setting": "[3]", "result": "1.03 ± 0.015"}, {"measurement": "normalised cell viability", "setting": "[4]", "result": "1.05 ± 0.01"}, {"measurement": "normalised cell viability", "setting": "[5]", "result": "1.02 ± 0.01"}, {"measurement": "normalised cell viability", "setting": "[6]", "result": 1.02}]}
{"smiles": "O=C(c1ccc2c(c1)OCCO2)N1CCCCC1", "values": [{"measurement": "normalised cell viability", "setting": "[1]", "result": "1.005 ± 0.0092"}, {"measurement": "normalised cell viability", "setting": "[2]", "result": "1 ± 0.017"}, {"measurement": "normalised cell viability", "setting": "[3]", "result": 1.01}, {"measurement": "normalised cell viability", "setting": "[4]", "result": "1 ± 0.017"}, {"measurement": "normalised cell viability", "setting": "[5]", "result": "0.9913 ± 0.0096"}, {"measurement": "normalised cell viability", "setting": "[6]", "result": "0.9947 ± 0.0021"}]}
{"smiles": "O=C1O/C(=C/Br)CCC1c1cccc2ccccc12", "note": "(stereo not given) [Bromoenol lactone]", "values": [{"measurement": "normalised cell viability", "setting": "[1]", "result": 1.02}, {"measurement": "normalised cell viability", "setting": "[2]", "result": "1.02 ± 0.026"}, {"measurement": "normalised cell viability", "setting": "[3]", "result": "1.01 ± 0.01"}, {"measurement": "normalised cell viability", "setting": "[4]", "result": 1.02}, {"measurement": "normalised cell viability", "setting": "[5]", "result": "0.998 ± 0.013"}, {"measurement": "normalised cell viability", "setting": "[6]", "result": 1.01}]}
{"smiles": "CCOC(=O)C1=CN(Cc2ccccc2)C=C(C(=O)OCC)C1c1ccccc1", "values": [{"measurement": "normalised cell viability", "setting": "[1]", "result": "0.995 ± 0.018"}, {"measurement": "normalised cell viability", "setting": "[2]", "result": "1.01 ± 0.026"}, {"measurement": "normalised cell viability", "setting": "[3]", "result": "1 ± 0.019"}, {"measurement": "normalised cell viability", "setting": "[4]", "result": "1.01 ± 0.021"}, {"measurement": "normalised cell viability", "setting": "[5]", "result": "0.993 ± 0.0059"}, {"measurement": "normalised cell viability", "setting": "[6]", "result": "1.003 ± 0.01"}]}
{"smiles": "O=C(O)c1cc(O)c2ccc(Cl)cc2n1", "note": "[7-Chlorokynurenic acid]", "values": [{"measurement": "normalised cell viability", "setting": "[1]", "result": "1.002 ± 0.0069"}, {"measurement": "normalised cell viability", "setting": "[2]", "result": "0.974 ± 0.0072"}, {"measurement": "normalised cell viability", "setting": "[3]", "result": "1.01 ± 0.015"}, {"measurement": "normalised cell viability", "setting": "[4]", "result": "0.9873 ± 0.0046"}, {"measurement": "normalised cell viability", "setting": "[5]", "result": "1.01 ± 0.01"}, {"measurement": "normalised cell viability", "setting": "[6]", "result": "0.997 ± 0.0036"}]}
{"smiles": "N=C(N)NCCCCN", "note": "[Agmatine sulfate]", "values": [{"measurement": "normalised cell viability", "setting": "[1]", "result": "1.017 ± 0.0058"}, {"measurement": "normalised cell viability", "setting": "[2]", "result": "1 ± 0.025"}, {"measurement": "normalised cell viability", "setting": "[3]", "result": "1.003 ± 0.0058"}, {"measurement": "normalised cell viability", "setting": "[4]", "result": "1 ± 0.025"}, {"measurement": "normalised cell viability", "setting": "[5]", "result": "0.986 ± 0.012"}, {"measurement": "normalised cell viability", "setting": "[6]", "result": "0.997 ± 0.011"}]}
{"smiles": "CC(C)C[C@H](NC(=O)[C@H](O)[C@H](N)Cc1ccccc1)C(=O)O", "note": "[Epibestatin hydrochloride]", "values": [{"measurement": "normalised cell viability", "setting": "[1]", "result": "1.003 ± 0.0064"}, {"measurement": "normalised cell viability", "setting": "[2]", "result": "0.9953 ± 0.004"}, {"measurement": "normalised cell viability", "setting": "[3]", "result": "0.9977 ± 0.004"}, {"measurement": "normalised cell viability", "setting": "[4]", "result": "0.9947 ± 0.005"}, {"measurement": "normalised cell viability", "setting": "[5]", "result": "0.9957 ± 0.0067"}, {"measurement": "normalised cell viability", "setting": "[6]", "result": "1.007 ± 0.0058"}]}
{"smiles": "CC(C)C[C@H](NC(=O)[C@H](Cc1ccccc1)NC(=O)c1cnccn1)B(O)O", "note": "[Bortezomib (Velcade)]", "values": [{"measurement": "normalised cell viability", "setting": "[1]", "result": "0.352 ± 0.024"}, {"measurement": "normalised cell viability", "setting": "[2]", "result": "0.0578 ± 0.0037"}, {"measurement": "normalised cell viability", "setting": "[3]", "result": "0.677 ± 0.016"}, {"measurement": "normalised cell viability", "setting": "[4]", "result": "0.351 ± 0.042"}, {"measurement": "normalised cell viability", "setting": "[5]", "result": "0.00826 ± 0.0011"}, {"measurement": "normalised cell viability", "setting": "[6]", "result": "0.000986 ± 0.0007"}]}
{"smiles": "CC(C)C[C@H](NC(=O)[C@H](Cc1ccccc1)NC(=O)c1cnccn1)B(O)O", "note": "[Bortezomib]", "values": [{"measurement": "normalised cell viability", "setting": "[1]", "result": "0.281 ± 0.011"}, {"measurement": "normalised cell viability", "setting": "[2]", "result": "0.0356 ± 0.0084"}, {"measurement": "normalised cell viability", "setting": "[3]", "result": "0.669 ± 0.035"}, {"measurement": "normalised cell viability", "setting": "[4]", "result": "0.28 ± 0.054"}, {"measurement": "normalised cell viability", "setting": "[5]", "result": "0.00407 ± 0.00064"}, {"measurement": "normalised cell viability", "setting": "[6]", "result": "0.00157 ± 0.00063"}]}
{"smiles": "CC(C)C[C@H](NC(=O)[C@@H](O)[C@H](N)Cc1ccccc1)C(=O)O", "note": "[Bestatin hydrochloride]", "values": [{"measurement": "normalised cell viability", "setting": "[1]", "result": "0.996 ± 0.0046"}, {"measurement": "normalised cell viability", "setting": "[2]", "result": "1.02 ± 0.011"}, {"measurement": "normalised cell viability", "setting": "[3]", "result": "0.989 ± 0.01"}, {"measurement": "normalised cell viability", "setting": "[4]", "result": "1.02 ± 0.033"}, {"measurement": "normalised cell viability", "setting": "[5]", "result": "0.979 ± 0.012"}, {"measurement": "normalised cell viability", "setting": "[6]", "result": "0.9903 ± 0.0015"}]}
